# Hits are enriched below; roughly 4.3% of the tested compounds scored in any of these assays.
# Wnt bcat act = activators of Wnt/beta-catenin signaling; actives 1.2% (n = 300,000); Wnt/beta-catenin reporter cell assay, activator, plate reader; activation, % at 9.35 µM; in the data active = activation above about 30%, passing the limit was not always enough; inconclusive = no clear call, values can overlap the other calls
# MITF act = activators of MITF-driven TRPM1 promoter activity in SK-MEL-5 cells; SK-MEL-5 TRPM1-promoter luciferase, 24 h; % of positive control, neutral wells = 0; activation, % at 12.5 µM; actives 0.75% (n = 300,000); AID 588334;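 active = mean activation of at least 80% with every replicate also reaching 80%; inconclusive = mean reaches 80% but some replicate falls short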
# HSF1 inhib = HSF1 inhibition. activity change, negative = inhibition, % at 7.5 µM (by protocol). actives 0.77% (n = 300,000). NIH3T3-HGL HSE-luciferase, MG132-induced, luminescence 8 h; stronger effect = lower value;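 active = more than half of replicate wells show activity change below -50%, luminescence cut by over half; inconclusive = some wells, but at most half, below -50%; inactive = no replicate well below -50%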;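 note: luciferase reports HSF-1 transcriptional activity via heat shock element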
# SMARCA2 activ = SMARCA2 function activation, primary screen. MG213 cells, MMTV-luciferase reporter, dexamethasone, overnight. activation, % at 9.1 µM. actives 1% (n = 370,000). AID 652017; in the data active = activation above about 7.8%
# esBAF inh = SWI/SNF esBAF complex inhibition | mouse ES cells, Bmi1-luciferase knock-in reporter, 24 h; 100% = twice the neutral-well signal | reporter increase, % at 12.5 µM | actives 2% (n = 350,000) | AID 602393; in the data active = activation above about 40%; inconclusive = no clear call, values can overlap the other calls;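 note: a rise in the Bmi1 reporter signal indicates esBAF inhibition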
# HSF1 activator = increases HSF-1 driven luciferase reporter signal. actives 1.7% (n = 300,000). NIH3T3-HGL HSF-1 luciferase reporter, MG132, 8 h; 100% = twice DMSO control signal. AID 504408. activation, % at 9 µM;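 active = mean replicate activation of at least 50% with a set share of replicates each reaching 50%; inconclusive = only one of those two conditions met; inactive = mean below 50% and too few replicates reaching it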
# A number is an active result; . = inactive; ? = inconclusive; / = not tested or not shown.
SMILES,Wnt bcat act,MITF act,HSF1 inhib,SMARCA2 activ,esBAF inh,HSF1 activator
O=C(O)c1ccc(N/N=C2/CCCc3ccccc32)cc1,.,.,.,.,59,.
COc1ccc(/C=C/C(=O)NC(C)CCc2ccccc2)cc1OC (stereo not given),.,.,.,.,/,.
COc1ccc(/C=C2\COc3ccccc3C2=O)cc1OC,33,.,.,.,/,.
COc1ccc(CCNC(=O)C2CC(c3ccccc3[N+](=O)[O-])=NO2)cc1 (stereo not given),.,.,.,.,45,.
Cn1ccnc1SCC(=O)c1c[nH]c2ccccc12,55,.,.,.,.,.
CCC(=O)Nc1ccc2c(c1)C(=O)N(C)[C@H]1CC[C@@H](CC(=O)NCC3CCCCC3)O[C@@H]1CO2,/,/,/,/,.,/
CC(C)CC(=O)Nc1ccc(-c2cn3ccsc3n2)cc1,/,.,/,.,.,/
Nc1nc(Nc2cccc(F)c2)nc(NCc2ccco2)c1[N+](=O)[O-],.,/,.,.,/,54
C[C@@H]1CN([C@@H](C)CO)C(=O)c2cc(NS(=O)(=O)c3ccc(Cl)cc3)ccc2O[C@@H](C)CCCCO[C@@H]1CN(C)S(=O)(=O)c1ccc(Cl)cc1,/,/,/,/,.,/
O=C(Nc1ncccc1O)c1ccc(Oc2ccccc2)cc1,37,.,.,.,.,88
C[C@@H]1CN([C@@H](C)CO)C(=O)c2cccc(NC(=O)Nc3ccc(C(F)(F)F)cc3)c2O[C@@H]1CN(C)C(=O)NC1CCCCC1,/,/,/,/,.,/
Cc1cc(C)cc(OCc2ccc(C(=O)O)o2)c1,/,/,.,.,.,.
CCOc1ccc(-c2n[nH]c(C(=O)NN)c2C)cc1,.,.,.,.,55,.
OC(c1ccccc1)c1ncc(-c2ccccc2Cl)[nH]1 (stereo not given),.,/,/,7.9,?,/
Nn1c(Nc2ccccc2)nc2ccccc21,/,.,.,.,64.5,.
CN(C)CC(=O)Nc1ccc2c(c1)[C@@H]1C[C@H](CC(=O)NCc3cc(F)ccc3F)O[C@H](CO)[C@@H]1O2,/,/,/,/,.,/
C[C@H](O)[C@@H]1C(=O)N2CCc3ccc(N4CCN(C)CC4)cc3[C@@H]2C[C@@H]1N(C)C(=O)NC1CCCCC1,.,.,/,7.9,.,/
Cc1ccc(S(=O)(=O)N(C)C[C@H]2Oc3ccc(NS(=O)(=O)c4cccs4)cc3CC(=O)N([C@@H](C)CO)C[C@@H]2C)cc1,/,/,/,/,.,/
O=S(=O)(Nc1ccc(Cl)nn1)c1ccccc1,.,.,.,.,/,.
COc1ccc(C(=O)c2c[nH]c3ccccc23)cc1,.,86,.,.,61,.
Cc1cccc(-c2cccc(NC(=O)C3CCCN(C(=O)c4ocnc4C)C3)c2)c1 (stereo not given),.,.,.,.,/,.
COc1ccc(-c2cc(-c3ccccc3)c(C#N)c(S(C)(=O)=O)n2)cc1,.,.,.,.,.,71
CC12CCC(C/C1=N\N=C1\NC(=O)/C(=C\c3ccc(Cl)cc3)S1)C2(C)C (stereo not given),.,.,-94,.,/,.
Cc1ccc(C)c(S(=O)(=O)N2CCCC2CNC(=O)C(=O)NCCc2ccco2)c1 (stereo not given),.,.,.,.,.,.
COc1ccc(C(=O)Nc2ccc3c(c2)nc(CCNC(=O)c2ccco2)n3C)cc1,.,.,.,.,48,.
SMILES,Wnt bcat act,MITF act,HSF1 inhib,SMARCA2 activ,esBAF inh,HSF1 activator
On1c(-c2ccccc2)nc2ccc(Cl)cc21,.,/,.,.,?,54
Cc1ccc(C(=O)/C=C/N(C)C)o1,.,.,.,.,.,.
COC(=O)C[C@@H]1CC[C@H]2[C@@H](COC[C@H](O)CN2S(=O)(=O)c2cn(C)cn2)O1,/,/,/,/,.,/
CC(=O)Nc1nc2ccc(Br)cc2s1,/,.,.,.,62.2,.
FC(F)(F)c1cccc(NC(=S)N2CCCCCC2)c1,.,.,.,.,.,.
O=C(Nc1nc2c(s1)CCc1ccccc1-2)c1ccco1,/,/,.,.,62,.
Cc1ccc(OC(=O)c2cccc(S(=O)(=O)N3CCCC3)c2)c(-n2nc3ccccc3n2)c1,104,99,.,.,/,.
O=C(C[C@H]1C=C[C@@H](NC(=O)C2CCC2)[C@H](CO)O1)NC1CCC1,/,/,/,/,.,/
CCn1c(=O)cc(SCC(=O)N2CCN(C3CCCCC3)CC2)c2ccccc21,/,.,.,.,.,62
N#CCCn1nnc2ccccc21,/,/,.,.,.,.
O=C(Nc1ccc(NC(=O)c2cccs2)cn1)c1ccccc1,44,?,.,.,/,.
CCC(SC1=Nc2ccccc2C2=NC(CC(C)C)C(=O)N12)C(=O)Nc1ccc2c(c1)OCO2 (stereo not given),.,.,.,.,51,.
CN(C)c1ccc(NC(=O)C(=O)C2C(=O)Nc3ccccc32)cc1 (stereo not given),44.2,.,.,.,.,.
C[C@@H]1CN([C@H](C)CO)C(=O)Cc2cc(NC(=O)Cc3cn(C)c4ccccc34)ccc2O[C@@H]1CN(C)Cc1ccc(Cl)c(Cl)c1,/,/,/,/,.,/
Cn1c(CN2CCCC2)nc2cc(NC(=O)c3ccc(Cl)cc3)ccc21,.,.,.,.,53,.
O=C(C[C@@H]1C[C@@H]2c3cc(NC(=O)Nc4ccccc4)ccc3O[C@@H]2[C@H](CO)O1)NCc1ccncc1,/,/,/,/,.,/
O=C(Nc1cccc(Cl)c1)c1csc([C@H]2C[C@H](O)[C@@H](CO)O2)n1,?,/,/,.,64.6,/
Cn1ncc([N+](=O)[O-])c1C(=O)Nc1ccc(Cl)cc1,.,.,.,.,.,.
O=C(CCNS(=O)(=O)c1ccc2[nH]c(=O)oc2c1)Nc1ccccc1,.,.,.,/,.,.
S=C(N/N=C/c1cccs1)NC1CC2CCC1C2 (stereo not given),34,/,.,.,/,64
CO[C@H]1CN(C)C(=O)c2cc(NC(=O)C3CC3)ccc2OC[C@H](C)N(C(=O)c2cccnc2)C[C@@H]1C,/,/,/,/,.,/
Cc1ccc(-c2nnc(SCc3ccccc3F)o2)cc1,.,99,.,.,/,58
CCOC(=O)Cc1cnc(NC(=O)NC(C(=O)OCC)(c2ccccc2)C(F)(F)F)s1 (stereo not given),.,/,.,.,.,113
C[C@@H]1CN([C@H](C)CO)C(=O)c2cc(Br)cnc2O[C@H]1CN(C)C(=O)Nc1ccc(F)cc1,/,/,/,/,.,/
O=C(NCCc1c[nH]c2ccccc12)c1cnc2sccn2c1=O,.,.,.,.,76,.
SMILES,Wnt bcat act,MITF act,HSF1 inhib,SMARCA2 activ,esBAF inh,HSF1 activator
CCN(Cc1ccccc1)C(=O)C1CCN(Cc2sccc2C)CC1,/,.,-56,.,.,.
CN1C(=O)c2cc(NC(=O)c3cccs3)ccc2OC[C@H]2O[C@@H](CC(=O)N3CCCCC3)CC[C@@H]21,/,/,/,/,.,/
COc1ccc(-c2csc(C(C)(O)c3ccccc3)n2)cc1 (stereo not given),.,/,/,.,60,/
c1ccc(CCNc2nc3ccccc3n3nnnc23)cc1,/,.,.,.,.,.
Cc1noc(C)c1NC(=O)N(C)C[C@H]1Oc2ccc(NC(=O)Nc3ccccc3)cc2CC(=O)N([C@@H](C)CO)C[C@H]1C,/,/,/,/,.,/
CCOc1ccc(Nc2c3ccccc3nc3ccccc23)cc1,.,.,.,.,.,.
CCOC(=O)c1nnn2c1nc(N1CCOCC1)c1ccccc12,.,/,.,.,/,.
Fc1cccc(/C=N/Nc2nccnc2Cl)c1,.,.,.,.,.,.
COC(=O)[C@@H]1[C@@H](CO)[C@@H]2Cn3c(cccc3=O)[C@@H]2N1C(=O)C1CCCCC1,/,/,/,/,.,/
COc1cccc(NC(=O)c2ccccc2F)c1,?,87,/,.,.,/
Cc1noc(C)c1COC(=O)c1ccc(-c2nc3ccccc3s2)s1,/,.,.,.,65,.

# Compound activity: PubChem BioAssay, several laboratories
